Structures are written as SMILES.

The test system of the assay is Perkinsus marinus PRA240. The experiment in a line: ATP content (proliferation) relative to DMSO control; higher = more parasite growth (less inhibition). The following applies: 20 µM; 4 days. The method, then: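 Perkinsus marinus PRA240 trophozoites (2-5x10^6 cells/ml, 100 µl, 96-well) were exposed once to MMV Malaria Box compounds at 20 µM (0.1% DMSO) in triplicate. ATP content (ATPlite bioluminescence) was read at day 4 post-exposure and normalised to DMSO + cells control wells (100% activity). Compounds were identified by joining plate and well to the Malaria Box list.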
In turn, `CCN(CC)CCn1c(=N)n(CC(O)c2ccc(Cl)c(Cl)c2)c2ccccc21` (stereo not given) registered an ATP content of 110%. On to `Cc1ccc(NC(=O)Nc2cccc(Cl)c2)cc1F`, for which the ATP content is 85%.

`COc1ccc(OC)c(C2C3=C(CC(C)(C)CC3=O)N(c3ccc(Cl)c(Cl)c3)C3=C2C(=O)CC(C)(C)C3)c1` registered an ATP content of 161%.

Consider `Cc1c(C)n(Cc2ccc(F)cc2)c2ccc(C(=O)NCc3ccco3)cc12`, for which the ATP content stood at 111%.

The compound `O=C(NC1CCN(Cc2ccccc2)CC1)c1cc2nc(-c3ccc(Cl)s3)cc(C(F)(F)F)n2n1` gave an ATP content of 118%.

In turn, `COc1ccc(C2NCCc3c2[nH]c2ccccc32)cc1CN1CCN(c2ccc(F)cc2)CC1` (stereo not given) yielded an ATP content of 171%. The compound `COc1ccc2nc(N)nc(C)c2c1` returned an ATP content of 88%. `CCN(CC)S(=O)(=O)c1ccc(-c2csc(Nc3ccc(C)c(C)c3)n2)cc1`: the ATP content was 142%. Take `Cn1c(=O)c2cc(C(=O)NCCCN3CCCCCC3)sc2c2ccccc21`: the ATP content was 86.3%. Then `O=C1c2ccccc2C2=Nc3ccccc3SC(c3cccc(F)c3)C12` (stereo not given), with 36.8%. Consider `O=C(CCc1ccccc1)c1ccccc1OCC(O)CN1CCCCC1` (stereo not given), for which the ATP content is 62.3%. Then `c1ccc(CNc2nc(Nc3ccccc3)nc3ccccc23)cc1`, with 75.4%. For `Cc1ccc(CN2CCC(C(=O)Nc3ccc(-c4cc5ccccc5[nH]4)cc3)CC2)o1`, the ATP content was found to be 83.4%. Take `CC(C)(C)c1ccc(C(=O)Nc2nc3ccccc3s2)cc1`: the ATP content was determined as 57%.

For `CCc1ccc(CNCC(O)c2ccccc2)cc1` (stereo not given), the ATP content amounted to 60.8%. Compound `O=C(NC1CCN(Cc2ccccc2)CC1)c1cc(-c2ccncc2)nc2ccc(Cl)cc12` registered an ATP content of 172%.

Consider `O=C(NC1CCCCC1)C(c1cccs1)N(CCc1ccccc1)C(=O)c1ccco1` (stereo not given), for which the ATP content was 101%. `O=C1c2ccc3c4c(ccc(c24)C(=O)N1CCCCO)C(=O)N(CCCCO)C3=O` showed an ATP content of 50.5%. The same measure for `CN1C=C(c2ccc3ccccc3n2)C(c2c[nH]c3ccccc23)c2ccccc21` (stereo not given): 108%; for `Cc1sc(NC(=O)c2ccco2)c(C(c2cccnc2)N2CCC(Cc3ccccc3)CC2)c1C` (stereo not given): 48.5%; for `Cc1cccc(N2C(=O)C3C(C2=O)C2(c4ccccc4)C(=O)C3(c3ccccc3)C(c3ccc4c(c3)OCO4)=C2c2ccc3c(c2)OCO3)c1` (stereo not given): 110%. The same measure for `Cc1ccccc1OCCSc1nc2ccc(NC(=O)c3ccccc3)cc2s1`: 50.6%; for `CCOc1ccc(Nc2c3ccccc3nc3ccccc23)cc1`: 159%. Then `O=C(NCCCN1CCC(N2CCCCC2)CC1)C1=Cc2cc(Br)ccc2OC1`, with 224%; and `CC1=C(CC(=O)c2cccc([N+](=O)[O-])c2)C(=O)c2ccccc2C1=O`, with 136%; and `COc1ccc(CCNC(=O)c2cc(S(=O)(=O)N3CC(C)CC(C)C3)ccc2Sc2ccc(F)cc2)cc1OC` (stereo not given), with 160%.

The compound `O=C(NNc1cc(N2CCCC2)nc(N2CCCC2)n1)c1ccccc1` gave an ATP content of 101%.

On to `O=C(c1ccccc1F)N(Cc1ccc(Cl)cc1)c1ccccn1`, for which the ATP content was 59%. Compound `CCOC(=O)c1cnc2c(C)cccc2c1Nc1ccc(C(C)=O)cc1` displayed an ATP content of 122%.

As for `O=C(Nc1ccc(F)c(Cl)c1)Nc1ccc(Cl)c(Cl)c1`, the ATP content worked out at 46.8%. The same measure for `CC(C)(C)c1ccc2c(c1)CN(Cc1ccc(Cl)cc1)CO2`: 107%; for `COc1cccc(C2(C)Nc3ccccc3-c3nc4ccccc4n32)c1` (stereo not given): 144%. The same measure for `COc1ccc(C=C2SC(Nc3ccc(F)cc3)=NC2=O)c(OC)c1`: 60.7%; for `CCCCc1ccc(NS(=O)(=O)c2cc3c4c(c2)CCN4C(=O)CC3)cc1`: 115%. `CCOC(=O)c1cnc2ccc(OC)cc2c1Nc1ccc(N2CCN(C)CC2)cc1` came in with an ATP content of 106%. The same measure for `CCCc1c(C)nc2ccccc2c1O`: 28.8%; for `CC(=O)c1ccc(NC(=O)CSc2nc(-c3ccccc3Cl)ns2)cc1`: 125%; for `OC(CNC1CCCC1)Cn1c2ccccc2c2ccccc21` (stereo not given): 148%. Then `Cc1sc2ncnc(Sc3nc4ccccc4[nH]3)c2c1C`, with 131%; and `Nc1ccc(-c2nc3cc(Cc4ccc5[nH]c(-c6ccc(N)cc6)nc5c4)ccc3[nH]2)cc1`, with 135%.

The values are drawn from the supplement of paper PMC4206467.
